Among the data in PubChem BioAssay AID1740 (National Center for Advancing Translational Sciences (NCATS), 2009) are Potency and activation values, retold here.

Structures are written as SMILES. Results filed as inconclusive are left out. A call without a number means that no potency is given here. Calls of active or inactive are those of the source. The call rests on the fitted dose curve; in most records, active means well fitted activation curve with a large enough effect; inconclusive means small, poorly fitted or top-dose-only effect; inactive means no such curve, though single readings can be large or run the other way.

This test in a line: Confirmation Concentration-Response Assay for Enhancers of SMN2 Splice Variant Expression. The conditions noted are these: HEK293 SMN2-exon7-luciferase splicing reporter, luminescence, 30-36 h; series mostly up to 46.1 µM. The source says:
NIH Chemical Genomics Center [NCGC] NIH Molecular Libraries Probe Production centers Network [MLPCN] MLPCN Grant: R03 MH084179-01 Assay Submitter (PI): Elliot Androphy NCGC Assay Overview: Spinal muscular atrophy (SMA) is caused by insufficient levels of the survival motor neuron protein SMN. The SMN locus on chromosome 5q13 contains two inverted copies of SMN called SMN1 and SMN2 which are 99% identical at the amino acid level. SMN1 is a fully functional protein and SMN2 skips exon 7 90% of the time. Skipping of exon 7 produces non-functional protein product. 10% of the SMN2 protein includes exon 7 and is fully functional. In the SMA disease state, mutations in the SMN1 locus are the cause of the disease state. Because only 10% of SMN2 is of the fully functional form, it is not sufficient to overcome the deficiency produced by the loss of the SMN1 product. A therapy that either increase the amount of SMN2 product made or to increase the inclusion of exon 7 has been proposed for the treatment of SMA. We have designed an assay to identify small molecules that can increase the amount of functional SMN2 product by appending a luciferase reporter gene after the native SMN2 gene, such that inclusion of exon 7 in the expressed product places the luciferase sequence in frame, thus generating functional luciferase enzyme.
NCGC Assay Protocol Summary: This screen utilizes a luciferase reporter gene assay, combining the promoter with the major portion of the native SMN2 cDNA (exons 1 -7, intron 8 , exon 8 fused to luciferase) stably expressed in HEK293 cells. Compounds that increase luciferase signal presumably enhance expression of the functional SMN2 splice variant. Passaging media contained DMEM w/ glutamax (+phenol red) 10% FCS, 1x pen/strep, 200 ug/ml hygro, 1x sodium pyruvate. Assay media contained DMEM w/ glutamax (-phenol red) 10% FCS, 1x pen strep, 1x pyruvate Sequence, Parameter, Value, Description (1) Cells, 5 uL, 2000 cells/well, 1536 TC treated White solid bottom plate (2) Time, 10-12 hours, 37C 5% CO2 (3) Compound, 23 nl, MLSMR Library (4) Control Compound, 23 nL, Sodium butyrate st 4.5mM (final) conc (5) Time, 30-36 hours, 37C 5% CO2 (6) Reagent, 3 ul, One Glo (TM) from Promega (7) Time, 5-15 minutes, Room temp (8) Detector, Viewlux: luminescent read, 60 second integration, high speed 2x binning Keywords: Spinal muscular atrophy, SMA, SMN2, high throughput screening, MLSMR, MLPCN, NIH Roadmap, qHTS and NCGC
Turning to `OCCCNc1nc(-c2ccc(Br)cc2)nnc1-c1ccc(Cl)cc1`, the Potency entry is “inactive”.
On to `Clc1ccc(-c2nnc(-c3ccccc3)c(N3CCSCC3)n2)cc1`, for which the Potency entry is “inactive”.
The same measure, in the same setting: with `CN(C)CCCN(C(=O)c1cccs1)c1nc(-c2ccccc2)cs1` the entry was “inactive”; with `NC(=O)C1(N2CCCCC2)CCN(c2nc(-c3ccccc3)cs2)CC1`, “inactive”; with `O=C(NCCCNCCCNC(=O)c1ccccn1)c1ccccn1`, “inactive”.
For the compound `Fc1ccc(Oc2nc(-c3ccccc3)nnc2C(F)(F)F)cc1`, the Potency result is “inactive”.
Turning to `O=C(NCc1cccs1)C(=O)NCC1OCCCN1S(=O)(=O)c1ccccc1` (configuration not stated), the Potency entry is “inactive”.
The same measure, in the same setting: with `CC(C)(C)n1nnnc1C(c1ccc2ncccc2c1)N1CCSCC1` (configuration not stated) the entry was “inactive”.
In the case of `CCOc1ccc2nc(N3CCC(C(=O)N4CCN(c5ccccn5)CC4)CC3)sc2c1`, the Potency result is “inactive”.
On the same count and under the same terms, with `O=[N+]([O-])c1ccc(-c2nnc(-c3ccccc3)c(N3CCOCC3)n2)cc1` the entry was “inactive”; with `Cc1oncc1C(=O)Nc1ccc(C(F)(F)F)cc1`, 7.08 µM (active); with `CCC(=O)n1nc(NCc2ccccc2OC)nc1NCc1ccccc1OC`, “inactive”.
As to `O=C(Nc1nc(-c2ccc3ccccc3c2)cs1)C1CCN(S(=O)(=O)c2cccs2)CC1`, the Potency entry is “inactive”.
For the compound `Cc1ccc(-c2nnc(-c3ccccc3)c(N3CCOCC3)n2)cc1`, the activation is 3.26% [at 9.48 µM] (inactive).
On to `CCCSc1nnc(Sc2nnnn2-c2ccccc2)s1`, for which the Potency entry is “inactive”.
For `Clc1nc(NCc2cccs2)c2[nH]cnc2n1`, the Potency result is “inactive”.
Turning to `CC1CN(c2nc(-c3ccc(Br)cc3)nnc2-c2ccccc2)CC(C)N1` (configuration not stated), the activation is -5.21% [at 9.48 µM] (inactive).
In the case of `COc1ccc(-c2csc(N3CCC(C(N)=O)(N4CCCCC4)CC3)n2)cc1`, the Potency result is “inactive”.
On to `Cc1[nH]c2ccccc2c1-c1nc(-c2ccc(Cl)cc2)nnc1-c1ccccc1`, for which the Potency result was “inactive”.
Same read-out and setting: with `COC(=O)C1=C(C)NC(=O)/C1=C\c1cc(C)n(-c2ccccc2F)c1C` the entry was “inactive”.
Take `FC(F)(F)c1cccc(-c2nnc(-c3ccccc3)c(N3CCOCC3)n2)c1`: the activation is -5.49% [at 9.48 µM] (inactive).
With `O=S(=O)(NC1CCCc2ccccc21)c1cnc[nH]1` (configuration not stated), the Potency entry is “inactive”.
Same read-out and setting: with `Cc1ccc(-c2nnc(-c3ccccc3)c(-c3ccccc3)n2)cc1` the entry was “inactive”.
Take `COCCCN1C(=O)C(=O)/C(=C(/O)c2ccc3c(c2)CC(C)O3)C1c1cccnc1` (configuration not stated): the Potency result was “inactive”.
Take `Clc1ccc(-c2nnc(-c3ccccc3)nc2N2CCSCC2)cc1`: the activation was 6.97% [at 9.48 µM] (inactive).
For the compound `OC[C@H]1O[C@@H](n2cnc3c(Nc4ccccc4)ncnc32)[C@H](O)[C@H]1O`, the Potency is 8.91 µM (active).
The same measure, in the same setting: with `FC(F)(F)c1cccc(Oc2nc(-c3ccccc3)nnc2C(F)(F)F)c1` the entry was “inactive”.
